From PubChem BioAssay (EPA / NIEHS) come the findings set out here.

A short description of assay [1]: Tanguay_ZF_120hpf_BRN: Oregon State University Tanguay Lab 120 Hour Post-fertilization zebrafish Assay for Brain Region Malformation (AID 2284402). An outline of the steps: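 Dechorionated wild-type Tropical 5D zebrafish embryos exposed statically from 6 to 120 hpf at 28C, one per well, 0.64% DMSO final. Brain malformation scored at 120 hpf by brightfield as present/absent; dead embryos not scored.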

Assay [2] can be described thus: Tanguay_ZF_120hpf_TCHR: Oregon State University Tanguay Lab 120 Hour Post-fertilization zebrafish Assay for Touch Responsive (AID 2284403). In a few lines: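 Dechorionated Tropical 5D wild-type zebrafish embryos, one per well from 6 hpf, were statically exposed to 120 hpf at 28 °C (0.64% DMSO). Touch response was scored present/absent at 120 hpf and not scored in dead larvae.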

Assay [3] is described as follows: Tanguay_ZF_120hpf_ANY: Oregon State University Tanguay Lab 120 Hour Post-fertilization zebrafish Assay for Any Mortality and Malformation (AID 2284404). In a few lines:
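Dechorionated Tropical 5D wild-type embryos, one per well from 6 hpf, static exposure in sealed, dark plates at 28C until 120 hpf, 0.64% DMSO final. Brightfield scoring of mortality and malformations as binary presence/absence, pooling 13 morphology endpoints.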

The nature of assay [4]: CCTE_Padilla_ZF_Score.Craniofacial: CCTE's 144 Hour Post-fertilization zebrafish Assay Score for Craniofacial Malformation, Padilla Lab (AID 2284405). An outline of the steps: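 Wild-type zebrafish embryos (with chorions), one per well in 10% Hanks', were dosed at 6–8 hpf in sealed plates and kept at 26C. They were rinsed at 5 dpf. At 6 dpf two blinded assessors scored craniofacial malformations by brightfield stereomicroscopy.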

A short description of assay [5]: CCTE_Padilla_ZF_Score.Edema: CCTE's 144 Hour Post-fertilization zebrafish Assay Score for Edema Malformation, Padilla Lab (AID 2284406). An outline of the steps: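 Wild-type zebrafish embryos, one per well in Hanks' solution, dosed at 6-8 hpf, sealed and reared at 26C on a 14:10 h cycle; rinsed on 5 dpf. At 6 dpf, blinded assessors scored edema by stereomicroscopy.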

The nature of assay [6]: CCTE_Padilla_ZF_Score.Spine: CCTE's 144 Hour Post-fertilization zebrafish Assay Score for Spine Malformation, Padilla Lab (AID 2284407). An outline of the steps:
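Wild-type zebrafish embryos, one per well in Hanks' solution, dosed at 6–8 hpf in sealed plates at 26C, 14:10 h light:dark; rinsed at 5 dpf. Two blinded assessors scored spinal defects by stereomicroscopy at 6 dpf; fitted versus DMSO.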

Assay [7] is described as follows: CCTE_Padilla_ZF_Score.Swim_bladder: CCTE's 144 Hour Post-fertilization zebrafish Assay Score for Swim Bladder Malformation, Padilla Lab (AID 2284408). An outline of the steps: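 Wild-type zebrafish embryos, one per well in 10% Hanks', dosed at 6–8 hpf, sealed, reared at 26C and rinsed at 5 dpf. Blinded assessors scored uninflated swim bladder by stereomicroscopy at 6 dpf, relative to DMSO.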

The nature of assay [8]: CCTE_Padilla_ZF_Score.Position: CCTE's 144 Hour Post-fertilization zebrafish Assay Score for Position, Padilla Lab (AID 2284409). In a few lines:
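Wild-type zebrafish embryos (with chorions) exposed singly from 6–8 hpf in sealed wells of Hanks' solution at 26C, rinsed at 5 dpf. At 6 dpf, blinded assessors scored abnormal water-column position by brightfield stereomicroscopy, relative to DMSO.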

Assay [9] in a line: CCTE_Padilla_ZF_Score.Living: CCTE's 144 Hour Post-fertilization zebrafish Assay Score for Viability, Padilla Lab (AID 2284410).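 Also: larval death at 6 dpf judged by absent heartbeat or coagulation.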 In a few lines:
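Wild-type zebrafish embryos were exposed singly from 6–8 hpf in sealed wells of Hanks' solution at 26C, then rinsed at 5 dpf. At 6 dpf, blinded assessors scored mortality (no heartbeat or coagulation) by stereomicroscopy, fitted against DMSO.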

Assay [10] can be described thus: CCTE_Padilla_ZF_Score.Tail: CCTE's 144 Hour Post-fertilization zebrafish Assay Score for Tail Malformation, Padilla Lab (AID 2284414). An outline of the steps:
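Wild-type zebrafish embryos, one per well in 200 uL 10% Hanks', dosed at 6-8 hpf, sealed, and kept at 26 C on a 14:10 h light cycle. Chemical was rinsed out at 5 dpf. Blinded brightfield scoring of tail defects followed at 6 dpf.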

Assay [11] deals with TTR (gene 7276). In words: CCTE_GLTED_hTTR_0.125uM: CCTE's human Transthyretin (hTTR) Inhibition Assay, with 0.125uM TTR, Great Lakes Toxicology and Ecology Division (GLTED) Lab (AID 2284431).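 Also: hits lower the fluorescence signal relative to DMSO baseline.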 An outline of the steps:
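Fluorescence (380 ex, 475 em) reported the ANSA probe remaining bound to 0.125uM human transthyretin. Chemicals were incubated with the protein for 2 hours; activity was scored as loss of signal against DMSO negative control.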

Activity calls are given as the source filed them. The calls were made as follows: active = hit-call score of the fitted dose curve at least 0.9, where 1 is the maximum; inactive = score below 0.9.

In the case of `C=CC(=O)OCCC(F)(F)C(F)(F)C(F)(F)C(F)(F)C(F)(F)C(F)(F)C(F)(F)C(F)(F)F`, the compound was called inactive in assay [1], in [2], in assay [3], in assay [4], in [5] and in assay [6]. The compound was called inactive in assay [7], in assay [8], in assay [9] and in assay [10].

Usually AC50 stands for the concentration at which the activity in the assay is half-maximal. In the case of `O=C(O)CCC(F)(F)C(F)(F)C(F)(F)C(F)(F)C(F)(F)C(F)(F)F`, the outcome in assay [4], in assay [5], in assay [6], in [8] and in assay [10] was inactive. Moreover, the figures for the concentration at half-maximal activity (AC50) in assay [7] and in assay [9] were 10.4 µM (active) and 22.2 µM (active), respectively.

On to `O=C(O)C(F)(F)OC(F)(F)C(F)(F)OC(F)(F)C(F)(F)OC(F)(F)C(F)(F)C(F)(F)C(F)(F)F`, for which the compound was classed as inactive in [1], in assay [2], in [4], in assay [6] and in assay [10]. Besides, the AC50 in assay [3] is 34.4 µM (active); in assay [5] it was 3.21 µM (active); in assay [7], 3.2 µM (active); in [8], 8.31 µM (active); in assay [9], 8.88 µM (active).

With `O=CC(F)(F)C(F)(F)C(F)(F)C(F)F`, the result in assay [4], in [5], in assay [6], in [7], in assay [8] and in assay [9] was inactive. For the same compound, the compound was called inactive in assay [10].

In the case of `FC(F)(F)C1(F)C(F)(F)C(F)(F)C(F)(F)C1(F)F`, the result in assay [4], in assay [5], in assay [6], in assay [7], in assay [8] and in assay [9] was inactive. The outcome in assay [10] was inactive.

For the compound `O=C(OC(=O)C(F)(F)C(F)(F)F)C(F)(F)C(F)(F)F`, the compound was called inactive in assay [4], in assay [5], in assay [6], in [7], in assay [8] and in assay [9]. Further, the result in assay [10] was inactive.

With `O=CC(F)(F)C(F)(F)C(F)(F)F`, the call in [4], in assay [5], in assay [6], in [7], in [8] and in assay [9] was inactive. For the same compound, the compound was classed as inactive in assay [10].

In the case of `Cc1[nH]nc2c1N=C(c1ccccc1Cl)c1cc([N+](=O)[O-])ccc1N2`, the AC50 in assay [11] was 0.771 µM (active).
